In PubChem BioAssay (NCATS):
“And” between values parts separate entries of the source, which are not always exact repeats. Equal entries are not always repeated. Records with an inconclusive call do not appear. The source made the active and inactive calls. Calls come from the whole dose curve.

Assay: qHTS Assay for Lipid Storage Modulators (AID 1519); for activity change, negative = inhibition: % is set by controls: 0 for no effect and ±100 for the full control effect
Conditions: Drosophila S3 cells, BODIPY lipid droplet/cell ratio, laser cytometry, cells loaded with oleic acid
Text: NIH Molecular Libraries Probe Production Centers Network [MLPCN]
NIH Chemical Genomics Center [NCGC]
Assay Submitter (PI): Beller, Mathias; Max-Planck-Institut fur Biophysikalische Chemie
NCGC Assay Overview: Storing lipids as a reservoir for energy or the anabolism of elementary metabolites is a common feature of probably all cells and is conserved from bacteria to humans. The universal cellular lipid storage organelle is the so-called lipid storage droplet (LD). Although ubiquitous, LDs share a simple structure composed of a hydrophobic core that harbors the storage lipids, which is shielded by a droplet-specific phospholipid monolayer to which proteins are attached. The current model of LD biogenesis involves an incorporation of the lipid core into the membrane leaflets of the endoplasmic reticulum (ER) followed by a subsequent budding-like maturation of a LD, which ultimately pinches off. Once released, LD volume can increase by localized lipogenesis or fusion of existing droplets. Storage lipids are re-mobilized enzymatically by lipase activity. Lipase regulation in the adipocyte is heavily studied and involves multiple components including catecholamine signaling, the LD-associated proteins Perilipin and comparative gene identification-58 (CGI-58) and at least two lipases named hormone sensitive lipase (HSL) and adipocyte triglyceride lipase (ATGL). LD regulation outside of the adipocyte is poorly understood and only few components are known. However, there is an urgent need to learn more about ectopic fat depots as mislocalized storage of lipids, for example in the liver or muscle, is an eminent health problem associated with insulin resistance or the metabolic syndrome. We developed a laser-scanning cytometer assay to enable 1,536-well screening and combined the results of the small molecules screen with an RNAi database based on lipid storage.
NCGC Assay Protocol Summary:
We dispensed 4 uL of cells at 1.25 x 10^6 cells/mL into LoBase Aurora COC 1,536-well plates (black walled, clear bottom) with a bottle-valve solenoid-based dispenser (Aurora) to obtain 5,000 cells/well. Triacsin C (Sigma-Aldrich T-4540), an inhibitor of long-chain fatty acyl CoA synthetase that blocks synthesis of triglycerides, was used as a positive control for lipid under-storage. A total of 23 nL of compound solution of different concentrations were transferred to the assay plates using a Kalypsys pin tool equipped with a 1,536-pin array containing 10-nL slotted pins (FP1S10, 0.457-mm diameter, 50.8 mm long; V&P Scientific). One microliter of oleic acid (400 uM) was added, and the plate was lidded with stainless steel rubber gasket lined lids containing pinholes. […] Fluorescence was detected by excitation of the fluorophores with a 488-nm laser on an Acumen Explorer (TTP Lab Tech). The total intensity in channel 1 (500-530 nm) reflected lipid droplet accumulation. […] The ratio of the total intensity in PMT channel 1 over total intensity of channel 3 was also calculated. Percent activity was computed relative to an internal control (100% inhibited lipid droplet deposition due to the presence of 20 uM Triacsin C), which was added to 32 wells/plate.

[1] = measured here: cell count channel max response
[2] = measured here: lipid channel max response

Compound | activity change, negative = inhibition (at 25.7 µM (top of the series)) | max response [1] | max response [2] | activity change, negative = inhibition (at 57.5 µM (top of the series))
O=C(NCNC(=O)N[C@H]1C(=O)NC(=O)N1CO)N[C@H]1C(=O)NC(=O)N1CO | -1.29% (inactive) | -9.3% | -8.35% | 
CN1CC[C@]2(C)c3cc(O)ccc3N(C)[C@@H]12 | -1.57% (inactive) | -15.4% | -17.5% | 
COc1cc2c(cc1O)[C@H]1Cc3ccc(OC)c(O)c3CN1CC2 | -1.48% (inactive) | -2.59% | -3.7% | 
CCN(CC)C(=O)N[C@@H]1C[C@H]2c3cccc4[nH]cc(c34)C[C@@H]2N(C)C1 | 2.1% (inactive) and 1.29% (inactive) | -3.13% and -3.55% | -0.685% and -2.23% | 
CC(C)Nc1nc(Cl)nc(NC(C)C)n1 |  | 5.6% | 10.8% | 3.35% (inactive)
CC1/C=C/C=C/CC/C=C/C=C/C=C/C=C/C(OC2OC(C)C(O)C(N)C2O)CC2O[C@](O)(CC(O)C(O)CCC(O)CC(O)CC(O)CC(=O)OC(C)C(C)C1O)CC(O)C2C(=O)O (some centres not stated) |  | 17% | 32% | 9.08% (inactive)
CN1CC(CNC(=O)OCc2ccccc2)CC2c3cccc4c3c(cn4C)CC21 (configuration not stated) |  | -1.98% | 5.84% | 7.09% (inactive)
COC(=O)NC(=S)Nc1ccccc1NC(=S)NC(=O)OC |  | 8.02% | 10.3% | 3.23% (inactive)
COC[C@]12CN(C=O)C3C4C(OC)C1[C@@]3(C1CC3(O)C(OC)C(O)C4(OC(C)=O)C1C3OC(=O)c1ccccc1)[C@@H](OC)CC2O (some centres not stated) |  | -6.49% | -7.99% | -0.123% (inactive)
O=C(Nc1ccccc1)N1CC2(CCN(C(=O)Oc3ccccc3)CC2)C1 |  | 9.38% | 22.2% | 7.64% (inactive)
CC(=O)OC1C(=O)[C@]2(C)C(O)CC3OC[C@]3(OC(C)=O)C2[C@@H](OC(=O)c2ccccc2)[C@]2(O)CC(O)C(C)=C1C2(C)C (some centres not stated) |  | 3.27% | 6.64% | 0.522% (inactive)
CC(=O)OC1CC[C@@]2(C)C3CC[C@]4(C)C(=O)CCC4C3CC[C@H]2C1 (some centres not stated) |  | -8.94% | -14.8% | -0.903% (inactive)
O=C(Oc1ccccc1)N1CCC2(CC1)CCN(C(c1ccccc1)c1ccccc1)CC2 |  | 5.73% | 13.3% | 4.05% (inactive)
CC1CC[C@@]2(OC1)OC1C(O)C3C4CC[C@H]5CC(O[C@@H]6O[C@@H](CO)[C@H](OC7OC(CO)C(O)C(OC8OCC(O)C(O)[C@H]8O)[C@@H]7O[C@@H]7OC(CO)[C@H](O)[C@@H](O[C@@H]8OC(CO)C(O)C(O)C8O)C7O)C(O)C6O)C(O)C[C@]5(C)C4CC[C@]3(C)C1C2C (some centres not stated) |  | -28.8% | -26% | -0.601% (inactive)
